Assay outcomes: PubChem BioAssay, several laboratories
NadD inh = inhibitors of S. aureus NadD, primary screen, biochemical, colorimetric, uHTS | Nicotinate-nucleotide adenylyltransferase NadD (Staphylococcus aureus N315) | purified NadD enzyme, colorimetric absorbance read-out | inhibition, % at 20 µM | actives 0.78% (n = 360,000); in the data active = inhibition above about 26%
GRIN3A LBD mod = binders of NR3A ligand-binding domain, primary screen, biophysical, differential scanning fluorimetry, uHTS. Glutamate receptor ionotropic, NMDA 3A (GRIN3A) ligand-binding domain. actives 2.5% (n = 340,000). AID 1259313, 2017. Tm shift relative to glycine control, % at 25 µM. NR3A LBD differential scanning fluorimetry, Tm shift; 0% = protein alone, 100% = glycine-bound protein;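 active = melting temperature shift of at least 10% of the positive control shift, at one fixed dose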
FAS TE block = FAS thioesterase domain inhibitors, primary screen, biochemical, fluorescence intensity, uHTS; Fatty acid synthase (Homo sapiens), P49327; recombinant FAS-TE, OMFH fluorogenic substrate, fluorescence endpoint; inhibition, % at 15 µM; actives 0.67% (n = 360,000); AID 602261, 2012;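 active = compounds whose normalised, plate-corrected inhibition of enzyme fluorescence in the single-dose primary screen is 50% or more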
rCAG binder = binders of r(CAG) RNA repeats, primary screen, biochemical, fluorescence | actives 1.3% (n = 370,000) | AID 651821, 2012 | r(CAG) RNA repeat, TO-PRO-1 dye displacement fluorescence | inhibition, % at 3 µM;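 active = inhibition above the plate cutoff, the mean of all test compounds on that plate plus 3 SD, cut at about 35% in these data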;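 note: higher means more dye released from RNA so lower well fluorescence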
NadD conf = inhibitors of S. aureus NadD, confirmation, biochemical, colorimetric, single concentration; actives 13% (n = 2,000); inhibition, % at 20 µM; shares compounds with NadD inh; purified S. aureus NadD, colorimetric enzyme assay; in the data active = inhibition mostly above about 42%, no sharp cut-off; inactive = mostly below about 42%
A number is an active result; – = inactive; · = no result shown. Compounds with a hit are over-represented: about 4.3% of the library has one in this group of screens.

SMILES | NadD inh | GRIN3A LBD mod | FAS TE block | rCAG binder | NadD conf
CCOC(=O)c1sc2nc3c(SCC(=O)O)cc(C(=O)c4cc(F)ccc4O)cn3c(=O)c2c1C | 33 | – | – | – | –
COc1ccc(C2Nc3ccc4ccccc4c3-c3c2c(=O)oc2ccccc32)cc1 (configuration not stated) | – | · | – | – | ·
Cc1ccc(-c2csc(C3=C(O)CN(NC(=O)c4ccc([N+](=O)[O-])cc4)C3=N)n2)cc1 | 30.0 | – | – | – | –
CCCCN1C[C@@H]2CSCCS(=O)(=O)N2C1=O | · | · | · | – | ·
Cc1cccc(NS(=O)(=O)c2ccc3c(c2)Cc2cc(S(=O)(=O)Nc4cccc(C)c4C)ccc2-3)c1C | 36 | 13 | – | – | –
COc1cccc(S(=O)(=O)N(C)C[C@@H]2Oc3ncc(Br)cc3C(=O)N([C@H](C)CO)C[C@@H]2C)c1 | · | · | · | – | ·
Cc1c([N+](=O)[O-])cc(N2C(=O)C=CC2=O)cc1[N+](=O)[O-] | 42.1 | – | – | · | 57.1
CCOC(=O)C1=C(C)N=c2s/c(=C\c3ccc(OC(C)=O)cc3)c(=O)n2C1/C=C/c1ccccc1 (configuration not stated) | – | – | – | – | ·
O=C(C1CCCN1S(=O)(=O)c1ccc([N+](=O)[O-])cc1)N1CCc2ccccc2C1 (configuration not stated) | · | · | · | – | ·
CCn1cc(/C=N/NC(=O)c2cc3c(ccc4ccccc43)o2)c2ccccc21 | 36 | 26 | – | – | 48
CCN1CCN(Cc2ccc(NC(=O)c3ccc(C)c(NC(=O)c4cc(-c5ccc(Br)cc5)n[nH]4)c3)cc2C(F)(F)F)CC1 | 32 | – | – | – | –
CC(/C=N/NC(=O)CSc1nnc(SCc2ccc(C)cc2)s1)=C\c1ccco1 | · | · | · | – | ·
COC(=O)c1ccc(CN2CC3CC(c4ccccc4)N4CCCC34C2=O)cc1 (configuration not stated) | · | · | · | – | ·
COc1ccc(N2C(=O)c3n[nH]c(C(C)C)c3C2c2ccccc2)cc1 (configuration not stated) | · | · | · | – | ·
COc1cccc(/C=C2\SC(=S)N(CCCC(=O)N3CCCCC3)C2=O)c1 | – | – | – | – | ·
CN(C)C(CNC(=O)c1cc(-c2ccco2)nc2ccccc12)c1ccccc1 (configuration not stated) | 58.9 | – | – | – | 59.0
O=C(N/N=C/c1c[nH]c2ccccc12)c1cc(-c2ccc(-c3ccccc3)cc2)n[nH]1 | 50 | 20 | – | – | 47
c1ccn2cc(-c3ccc4c(c3)OCO4)cc2c1 | 29 | – | – | – | –
Cc1cccc(-c2cccc3c4c([nH]c23)[C@@H]2C[C@H](N(C)C(=O)c3ccco3)[C@H]([C@H](C)O)C(=O)N2CC4)c1 | · | · | · | – | ·
Cc1ccc2nc(/C(C#N)=C/c3ccc(-c4cccc([N+](=O)[O-])c4)o3)[nH]c2c1 | 32.0 | 13.3 | – | – | –
O=C(COC(=O)c1ccc([N+](=O)[O-])o1)Nc1cccc(S(=O)(=O)N2CCCCC2)c1 | – | – | – | – | ·
COc1cccc(CNC(=O)[C@H]2CCCN2C(=O)[C@H]2CCCN2C(=O)c2ccc(OC(F)(F)F)cc2)c1 | · | · | · | – | ·
COc1cccc(N(C(=O)Cn2nnc(-c3cccs3)n2)C(C(=O)NC2CCCCC2)c2ccncc2)c1 (configuration not stated) | 33 | – | – | – | –
Cc1ccccc1NC(=O)c1sc2nc3c(c(-c4ccco4)c2c1N)CCCC3 | 32.6 | – | – | – | –
COc1ccc(-c2nc(NC(=O)C3=NN(c4cccc(C)c4)C(=O)CC3)sc2C)cc1 | 31 | – | – | – | –
SMILES | NadD inh | GRIN3A LBD mod | FAS TE block | rCAG binder | NadD conf
Cc1cc(=O)n2[nH]c(-c3ccsc3-n3c(C)ccc3C)cc2n1 | 31 | – | – | – | –
Nn1c(SCc2ccc(Br)cc2)nnc1-c1n[nH]c2c1CCC2 | · | · | · | – | ·
c1ccc(Nc2nc3ccccc3o2)cc1 | – | – | – | – | ·
Cn1cncc1C#Cc1ccc(N2C(c3ccsc3)=Cc3ccc(F)cc3C2c2c[nH]c3ccccc23)cc1 (configuration not stated) | 39 | · | – | – | –
COc1ccccc1NS(=O)(=O)c1cc(NC(=O)C2CCC2)ccc1N1CCCCC1 | – | – | – | – | ·
COC(=O)[C@]12C[C@H](CC(=O)NCCCCc3ccccc3)C(=O)N(Cc3cccc4ccccc34)C1=C[C@H](C(C)(C)C)O[C@@H]2C | · | · | · | – | ·
O=C(N/N=C/c1ccccc1)c1[nH]c2ccc(Br)cc2c1-c1ccccc1 | 34 | 27 | – | – | –
Cc1ccc(Cn2nnc3c(=O)[nH]c(C4CCN(S(=O)(=O)c5ccc(S(=O)(=O)NC6CC6)cc5)CC4)nc32)cc1 | 31 | – | – | – | 44
NC(CSC1(c2cccc3ccccc23)c2ccccc2-c2ccccc21)C(=O)O (configuration not stated) | 42 | – | – | – | 64
O=C(COc1ccc(/C=N/NC(=O)c2ccccc2O)cc1)Nc1ccc([N+](=O)[O-])cc1 | 39.5 | 37.4 | – | – | –
O=c1c(/C=N/Nc2ccccc2)c(Sc2nnnn2-c2ccccc2)nc2ccccn12 | 30.6 | 15.8 | – | – | –
O=C(Nc1ncc(Cc2ccccc2Cl)s1)c1ccc(-c2cccc([N+](=O)[O-])c2)o1 | 36.0 | – | – | – | –
COC(=O)c1ccc(Cn2nnc3c(=O)[nH]c(C4CCCN(S(=O)(=O)c5cccc(Cl)c5)C4)nc32)cc1 (configuration not stated) | 33 | – | – | – | –
O=S(c1ccccc1O)S(=O)c1ccccc1O (configuration not stated) | 39.2 | – | – | 72.3 | 68.0
O=C1NC[C@H](Cc2ccc(O)cc2)N(C[C@@H]2CCCN2C[C@H](Cc2ccccc2)N2C[C@H](Cc3ccc(O)cc3)N(CC3CCCCC3)C(=O)C2=O)C1=O | 41 | · | – | – | –
Cc1nnc(-c2ccco2)c2cn(-c3cccc(Br)c3)nc12 | 37.2 | – | – | – | –
COc1ccc(C2=NN(C(=O)CSc3ncccn3)C(c3ccc(C)cc3)C2)cc1 (configuration not stated) | – | – | – | – | ·
COc1ccc(S[C@]2(C(=O)N3CCN(c4ncccn4)CC3)CC(=O)N(S(=O)(=O)c3ccc(F)cc3)[C@@H]2c2ccc(OC)cc2)cc1 | · | · | · | – | ·
CCCCCCC1CC(CC(=O)Nc2ccc([N+](=O)[O-])cc2)C(=O)O1 (configuration not stated) | – | – | – | – | ·
C=CCNc1nc(NCc2ccc(NC(C)=O)cc2)c2sc(-c3ccccc3)cc2n1 | 31 | · | – | – | –
